# How the values were obtained:
# Assay in all cases: fluorescence anisotropy competition titration; 25 mM sodium phosphate (purification buffer pH 7.2), 225 mM NaCl, 10% v/v glycerol, 5 mM DTT, 0.2 mg/mL BSA, 22 C; low values mean tight binding
# Conditions in all cases: protein: recombinant; tags: N-terminal 6xHis-lipoyl-TEV tag, cleaved; chain copies: 4; dsDNA, one strand shown
# [1] = biological target: T1, Dmp53 (Drosophila melanogaster, UniProt Q9N6D8 1-385)
# T1 sequence: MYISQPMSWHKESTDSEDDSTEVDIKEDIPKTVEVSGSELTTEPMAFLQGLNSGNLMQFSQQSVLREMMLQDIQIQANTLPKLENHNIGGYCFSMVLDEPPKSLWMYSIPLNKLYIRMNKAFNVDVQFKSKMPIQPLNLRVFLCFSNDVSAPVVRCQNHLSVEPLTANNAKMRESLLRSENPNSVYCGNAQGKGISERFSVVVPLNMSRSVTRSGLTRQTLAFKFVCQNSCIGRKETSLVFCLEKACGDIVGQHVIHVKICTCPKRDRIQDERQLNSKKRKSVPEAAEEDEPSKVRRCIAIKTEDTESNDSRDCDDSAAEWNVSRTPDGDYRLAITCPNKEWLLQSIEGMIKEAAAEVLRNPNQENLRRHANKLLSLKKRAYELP
# [2] = biological target: T2, Drp53 (Danio rerio, UniProt P79734 1-373)
# T2 sequence: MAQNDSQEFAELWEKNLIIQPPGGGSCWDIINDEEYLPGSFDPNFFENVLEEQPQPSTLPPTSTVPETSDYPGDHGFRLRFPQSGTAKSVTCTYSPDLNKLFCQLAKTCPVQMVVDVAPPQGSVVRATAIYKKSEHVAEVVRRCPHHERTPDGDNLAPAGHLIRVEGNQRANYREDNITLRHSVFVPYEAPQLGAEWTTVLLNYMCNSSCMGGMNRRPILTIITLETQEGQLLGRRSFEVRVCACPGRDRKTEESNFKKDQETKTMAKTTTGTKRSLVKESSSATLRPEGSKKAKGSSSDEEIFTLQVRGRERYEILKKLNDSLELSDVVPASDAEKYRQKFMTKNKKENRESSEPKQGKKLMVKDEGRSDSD
# [3] = biological target: Hsp53 (Homo sapiens, UniProt P04637 1-393)
# [4] = biological target: Xlp53 (Xenopus laevis, UniProt Q7T1D0 1-362)
# [5] = biological target: T3, ΔNp63α (Homo sapiens, UniProt Q9H3D4-2 1-586)
# T3 sequence: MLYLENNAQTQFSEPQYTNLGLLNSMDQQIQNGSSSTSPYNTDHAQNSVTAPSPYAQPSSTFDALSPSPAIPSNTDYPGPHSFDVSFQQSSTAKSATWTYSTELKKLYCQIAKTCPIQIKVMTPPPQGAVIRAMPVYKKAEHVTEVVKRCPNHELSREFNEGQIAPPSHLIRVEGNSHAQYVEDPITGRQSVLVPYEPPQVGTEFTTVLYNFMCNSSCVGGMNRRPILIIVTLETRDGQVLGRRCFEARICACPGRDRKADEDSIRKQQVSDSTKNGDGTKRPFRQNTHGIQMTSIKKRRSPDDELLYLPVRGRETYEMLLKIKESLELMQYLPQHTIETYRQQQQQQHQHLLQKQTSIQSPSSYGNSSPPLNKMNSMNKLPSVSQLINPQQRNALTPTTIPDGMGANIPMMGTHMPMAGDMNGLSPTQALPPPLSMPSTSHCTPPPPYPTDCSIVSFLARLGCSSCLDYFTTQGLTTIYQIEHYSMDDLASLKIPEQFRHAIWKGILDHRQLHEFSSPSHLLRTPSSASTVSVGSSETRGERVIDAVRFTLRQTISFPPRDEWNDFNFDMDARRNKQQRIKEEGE
# [6] = biological target: T4, ΔNp63β (Homo sapiens, UniProt Q9H3D4-4 1-461)
# T4 sequence: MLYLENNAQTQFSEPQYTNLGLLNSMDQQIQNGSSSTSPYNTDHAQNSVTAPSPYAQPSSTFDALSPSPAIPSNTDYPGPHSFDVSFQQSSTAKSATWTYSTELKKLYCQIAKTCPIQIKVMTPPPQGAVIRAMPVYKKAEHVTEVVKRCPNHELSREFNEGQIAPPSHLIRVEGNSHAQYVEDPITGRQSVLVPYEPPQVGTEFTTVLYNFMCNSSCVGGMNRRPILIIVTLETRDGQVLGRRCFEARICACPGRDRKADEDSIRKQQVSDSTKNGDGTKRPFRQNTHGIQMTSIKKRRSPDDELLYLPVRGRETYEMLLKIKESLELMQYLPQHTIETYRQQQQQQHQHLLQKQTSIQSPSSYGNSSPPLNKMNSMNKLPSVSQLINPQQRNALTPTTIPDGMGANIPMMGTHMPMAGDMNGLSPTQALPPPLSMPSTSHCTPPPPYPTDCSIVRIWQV
# [7] = biological target: T5, ΔNp63γ (Homo sapiens, UniProt Q9H3D4-6 1-393)
# T5 sequence: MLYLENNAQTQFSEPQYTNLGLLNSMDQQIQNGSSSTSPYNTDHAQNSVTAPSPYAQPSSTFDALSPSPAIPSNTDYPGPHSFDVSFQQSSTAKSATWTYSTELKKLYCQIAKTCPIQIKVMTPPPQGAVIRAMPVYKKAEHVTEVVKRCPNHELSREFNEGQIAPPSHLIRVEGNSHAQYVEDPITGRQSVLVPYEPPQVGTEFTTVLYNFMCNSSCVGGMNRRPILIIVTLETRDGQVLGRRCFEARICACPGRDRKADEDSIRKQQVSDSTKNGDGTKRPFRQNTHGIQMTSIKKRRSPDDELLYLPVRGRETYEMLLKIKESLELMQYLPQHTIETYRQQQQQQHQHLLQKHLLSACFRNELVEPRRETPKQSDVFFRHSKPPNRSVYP
# [8] = biological target: T6, ΔNp73β (Homo sapiens, UniProt O15350-9 1-450)
# T6 sequence: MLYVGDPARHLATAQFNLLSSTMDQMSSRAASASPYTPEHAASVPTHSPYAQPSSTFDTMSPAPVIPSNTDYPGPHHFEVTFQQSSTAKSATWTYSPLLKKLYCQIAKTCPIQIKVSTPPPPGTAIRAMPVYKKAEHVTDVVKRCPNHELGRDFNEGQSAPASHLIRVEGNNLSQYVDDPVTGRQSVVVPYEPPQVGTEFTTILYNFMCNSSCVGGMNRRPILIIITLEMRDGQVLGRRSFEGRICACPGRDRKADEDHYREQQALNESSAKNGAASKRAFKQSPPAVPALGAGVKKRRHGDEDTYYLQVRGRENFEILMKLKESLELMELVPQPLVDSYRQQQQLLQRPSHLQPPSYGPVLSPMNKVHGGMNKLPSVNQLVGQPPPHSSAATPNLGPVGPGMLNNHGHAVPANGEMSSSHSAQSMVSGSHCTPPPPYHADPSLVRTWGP
# [9] = biological target: Mmp53 (Mus musculus, UniProt P02340 1-390)
# [10] = biological target: T7, p73CT (Homo sapiens, UniProt O15350 104-383)
# T7 sequence: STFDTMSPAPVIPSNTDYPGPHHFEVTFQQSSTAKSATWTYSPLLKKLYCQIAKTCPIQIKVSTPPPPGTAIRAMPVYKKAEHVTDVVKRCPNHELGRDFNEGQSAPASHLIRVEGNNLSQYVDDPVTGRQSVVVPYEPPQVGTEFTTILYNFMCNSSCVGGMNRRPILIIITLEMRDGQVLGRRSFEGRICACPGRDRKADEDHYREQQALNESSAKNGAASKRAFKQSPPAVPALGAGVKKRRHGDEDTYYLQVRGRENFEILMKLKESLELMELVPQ
# Hsp53, sequence (P04637 whole entry): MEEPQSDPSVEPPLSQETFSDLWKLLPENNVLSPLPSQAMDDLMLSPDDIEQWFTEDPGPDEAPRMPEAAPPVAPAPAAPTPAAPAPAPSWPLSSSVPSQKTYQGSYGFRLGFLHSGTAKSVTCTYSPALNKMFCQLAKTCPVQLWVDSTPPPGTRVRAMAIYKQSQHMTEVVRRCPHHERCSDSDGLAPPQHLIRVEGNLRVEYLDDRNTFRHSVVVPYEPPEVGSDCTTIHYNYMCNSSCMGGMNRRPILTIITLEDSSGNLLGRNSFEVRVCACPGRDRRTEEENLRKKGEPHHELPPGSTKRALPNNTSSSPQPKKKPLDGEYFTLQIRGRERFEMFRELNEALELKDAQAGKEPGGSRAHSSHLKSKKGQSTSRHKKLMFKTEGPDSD
# Xlp53, sequence (Q7T1D0 entry or part of it): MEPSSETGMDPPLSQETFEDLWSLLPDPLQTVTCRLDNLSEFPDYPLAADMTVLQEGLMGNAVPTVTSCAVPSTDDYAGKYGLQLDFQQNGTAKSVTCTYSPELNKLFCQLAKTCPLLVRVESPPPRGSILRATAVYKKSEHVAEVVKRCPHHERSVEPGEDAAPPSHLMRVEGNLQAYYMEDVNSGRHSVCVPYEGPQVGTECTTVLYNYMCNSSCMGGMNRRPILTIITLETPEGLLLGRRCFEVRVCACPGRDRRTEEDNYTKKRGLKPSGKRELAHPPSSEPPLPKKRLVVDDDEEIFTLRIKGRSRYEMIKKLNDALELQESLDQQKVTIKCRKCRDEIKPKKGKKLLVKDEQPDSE
# Mmp53, sequence (P02340 whole entry): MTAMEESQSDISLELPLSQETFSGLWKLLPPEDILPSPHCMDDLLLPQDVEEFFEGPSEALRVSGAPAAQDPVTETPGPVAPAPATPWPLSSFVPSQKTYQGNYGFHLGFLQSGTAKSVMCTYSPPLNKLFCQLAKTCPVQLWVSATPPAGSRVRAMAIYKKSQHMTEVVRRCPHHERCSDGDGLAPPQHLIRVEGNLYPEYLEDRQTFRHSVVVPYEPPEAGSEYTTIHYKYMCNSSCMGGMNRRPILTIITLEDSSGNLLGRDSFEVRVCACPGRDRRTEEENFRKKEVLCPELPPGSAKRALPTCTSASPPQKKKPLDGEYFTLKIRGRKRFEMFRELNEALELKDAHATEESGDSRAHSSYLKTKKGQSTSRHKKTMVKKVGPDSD
Sequence,binding signal [1] [delta log10 Kd],binding signal [2] [delta log10 Kd],binding signal [3] [delta log10 Kd],binding signal [4] [delta log10 Kd],binding signal [5] [delta log10 Kd],binding signal [6] [delta log10 Kd],binding signal [7] [delta log10 Kd],binding signal [8] [delta log10 Kd],binding signal [9] [delta log10 Kd],binding signal [10] [delta log10 Kd]
CGCGGACATTTCCGGACATGTCCCGC,1.55,1.37,0.44,0.88,1.1,1.2,1.46,1.43,0.65,1.58
CGCGGAGATGTCCGGACATGTCCCGC,1.2,0.95,0.74,1.07,0.84,1.29,1.19,1.32,0.4,1.18
CGCGGACATGTCGGGACATGTCCCGC,0.02,0.19,0.27,0.22,0.11,0.11,0.1,0.17,0.24,0.17
CGCGGCCATGTCCGGACATGTCCCGC,0.75,0.86,0.66,0.82,–,0.88,0.93,–,0.46,–
CGCGGACATCTCCGGACATGTCCCGC,1.51,1.3,0.9,1.38,1.33,1.45,1.68,1.8,0.67,1.56
CGCGGACATGTACGGACATGTCCCGC,0.07,0.39,0.34,0.35,0.15,0.29,0.32,0.4,0.27,0.36
CGCGGACATGCCCGGACATGTCCCGC,0.26,–,0.03,0.03,0.06,0.13,0.12,0.03,–,0.05
CGCGAACATGTCCGGACATGTCCCGC,0,0.08,0.05,0.01,0,0.02,0.1,0.03,0.08,0.05
CGCGGACACGTCCGGACATGTCCCGC,0.25,0.65,0.53,0.7,0.25,0.57,0.52,0.62,0.36,0.58
CGCGGACATATCCGGACATGTCCCGC,0.98,1.14,0.83,1.01,0.92,1.2,1.31,1.32,0.63,1.44
CGCGGTCATGTCCGGACATGTCCCGC,0.36,0.48,0.42,0.35,–,0.53,0.49,–,0.29,–
CGCGGACATGTGCGGACATGTCCCGC,0.23,0.54,0.49,0.57,0.3,0.46,0.49,0.65,0.36,0.53
CGCGGACTTGTCCGGACATGTCCCGC,0.36,0.3,0.14,0.16,0.06,0.27,0.41,0.36,0.24,0.45
CGCAGACATGTCCGGACATGTCCCGC,0.03,0.01,0.01,0,0,0.03,0.04,0.01,0.05,0.02
CGCGGATATGTCCGGACATGTCCCGC,1.01,0.58,0.56,0.62,0.68,0.85,0.97,1.04,0.34,1.06
CGCGTACATGTCCGGACATGTCCCGC,0.12,0.21,0.21,0.13,0.08,0.23,0.21,0.24,0.19,0.24
CGCGCACATGTCCGGACATGTCCCGC,0.21,0.41,0.37,0.27,0.15,0.36,0.37,0.44,0.28,0.39
CGCGGAAATGTCCGGACATGTCCCGC,1.31,1.13,0.77,0.9,1.08,0.93,1.4,1.49,0.52,1.35
CGCGGACATGTCAGGACATGTCCCGC,0.14,0.32,0.31,0.27,0.09,0.13,0.13,0.27,0.2,0.2
CGCGGACATGTCTGGACATGTCCCGC,0.03,0.02,0.13,0.07,0.04,0.05,0.05,0,0.11,0.08
CGCGGACAGGTCCGGACATGTCCCGC,0.35,0.65,0.36,0.41,0.17,0.43,0.43,0.49,0.4,0.41
CGCTGACATGTCCGGACATGTCCCGC,0.02,0.22,0.16,0.13,0.08,0.1,0.1,0.11,0.18,0.09
CGCGGACAAGTCCGGACATGTCCCGC,0.22,0.35,0.16,0.18,0.02,0.15,0.19,0.12,0.27,0.19
CGCGGACGTGTCCGGACATGTCCCGC,0.18,0.54,0.43,0.44,0.07,0.2,0.19,0.27,0.31,0.22
CGCCGACATGTCCGGACATGTCCCGC,0.03,0.15,0.17,0.1,0.04,0.07,0.09,0,0.15,0.06
CGCGGACATGACCGGACATGTCCCGC,0.24,–,0.42,0.43,0.43,0.62,0.72,0.78,–,0.57
CGCGGACCTGTCCGGACATGTCCCGC,0.54,0.77,0.45,0.48,0.3,0.57,0.58,0.64,0.4,0.56
CGCGGACATGTTCGGACATGTCCCGC,0.17,0.38,0.34,0.39,0.17,0.47,0.33,0.48,0.19,0.36
CGCGGACATGGCCGGACATGTCCCGC,0.93,–,0.73,0.89,0.85,1.06,1.21,1.18,–,1
CGCGGGCATGTCCGGACATGTCCCGC,0.25,0,0.07,0.01,–,0,0.06,–,0.03,–

# Reference: PMC2807882, “Conservation of DNA-binding specificity and oligomerisation properties within the p53 family”
